Consider 21 sequences from publication PMC11006913.

Holding throughout (assay): PBM; 200 nM protein, PBS
Settings in all cases: dsDNA, one strand shown

The target of assay [1] is CRX (Homo sapiens, UniProt O43186 26-111).
Assay [2] has as its target CRX (Homo sapiens, UniProt O43186 26-111, E42D).
The target of the next assay is PITX2 (Homo sapiens, UniProt Q99697 72-157).
For assay [3], the target named is CRX (Homo sapiens, UniProt O43186 26-111, R41L).
In assay [4] the target is NKX3-2 (Homo sapiens, UniProt P78367 192-278, P234S).
Chain of NKX3-2 (Homo sapiens, UniProt P78367 192-278, P234S) (P78367 192-278 P234S): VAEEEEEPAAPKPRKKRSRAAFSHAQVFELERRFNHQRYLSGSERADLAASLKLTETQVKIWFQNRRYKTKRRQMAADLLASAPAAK
In assay [5] the target is NKX3-2 (Homo sapiens, UniProt P78367 192-278).
Chain of NKX3-2 (Homo sapiens, UniProt P78367 192-278) (P78367 192-278): as the sequence (P78367 192-278 P234S) above, with S43P counted along it

Chain of CRX (Homo sapiens, UniProt O43186 26-111, R41L) (O43186 26-111 R41L): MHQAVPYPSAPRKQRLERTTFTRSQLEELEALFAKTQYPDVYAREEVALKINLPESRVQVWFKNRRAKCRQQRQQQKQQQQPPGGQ
Chain of CRX (Homo sapiens, UniProt O43186 26-111, E42D) (O43186 26-111 E42D): as the sequence (O43186 26-111 R41L) above, with L16R, E17D counted along it
Chain of CRX (Homo sapiens, UniProt O43186 26-111) (O43186 26-111): as the sequence (O43186 26-111 R41L) above, with L16R counted along it

Turning to GTTGGCCA, the binding signal was 8.35 upbm affinity estimate (log intensity, higher = more binding, comparable within an allelic series) with CRX [1]; 8.33 upbm affinity estimate (log intensity, higher = more binding, comparable within an allelic series) with CRX [2]; 8.06 upbm affinity estimate (log intensity, higher = more binding, comparable within an allelic series) with PITX2; 8.24 upbm affinity estimate (log intensity, higher = more binding, comparable within an allelic series) with CRX [3].

In the case of GATAATCC, the binding signal is 13.6 upbm affinity estimate (log intensity, higher = more binding, comparable within an allelic series) with CRX [1]; 13.8 upbm affinity estimate (log intensity, higher = more binding, comparable within an allelic series) with CRX [2]; 13.4 upbm affinity estimate (log intensity, higher = more binding, comparable within an allelic series) with PITX2; 13.9 upbm affinity estimate (log intensity, higher = more binding, comparable within an allelic series) with CRX [3].

For ATGGATTA, the binding signal with CRX [1] was 13.2 upbm affinity estimate (log intensity, higher = more binding, comparable within an allelic series); in the assay with CRX [2] it was 13.2 upbm affinity estimate (log intensity, higher = more binding, comparable within an allelic series); with PITX2 it was 13.2 upbm affinity estimate (log intensity, higher = more binding, comparable within an allelic series); with CRX [3] it was 13 upbm affinity estimate (log intensity, higher = more binding, comparable within an allelic series).

As to ATAGATTA, the binding signal in the assay with CRX [1] was 12.7 upbm affinity estimate (log intensity, higher = more binding, comparable within an allelic series); with CRX [2], 12.5 upbm affinity estimate (log intensity, higher = more binding, comparable within an allelic series); with PITX2, 12.3 upbm affinity estimate (log intensity, higher = more binding, comparable within an allelic series); with CRX [3], 12.3 upbm affinity estimate (log intensity, higher = more binding, comparable within an allelic series).

Turning to GGGCTCCA, the binding signal with CRX [1] was 8.35 upbm affinity estimate (log intensity, higher = more binding, comparable within an allelic series); in the assay with CRX [2], 8.31 upbm affinity estimate (log intensity, higher = more binding, comparable within an allelic series); with CRX [3], 8.31 upbm affinity estimate (log intensity, higher = more binding, comparable within an allelic series).

In the case of AGTGCACG, the binding signal is 8.25 upbm affinity estimate (log intensity, higher = more binding, comparable within an allelic series) with CRX [1]; 8.27 upbm affinity estimate (log intensity, higher = more binding, comparable within an allelic series) with CRX [2]; 8.23 upbm affinity estimate (log intensity, higher = more binding, comparable within an allelic series) with CRX [3].

As for ACGCCACG, the binding signal is 8.27 upbm affinity estimate (log intensity, higher = more binding, comparable within an allelic series) in the assay with CRX [1]; 8.14 upbm affinity estimate (log intensity, higher = more binding, comparable within an allelic series) with CRX [2]; 8.23 upbm affinity estimate (log intensity, higher = more binding, comparable within an allelic series) with CRX [3].

Consider ATTTAAGA, for which the binding signal with CRX [1] was 11.1 upbm affinity estimate (log intensity, higher = more binding, comparable within an allelic series); with CRX [2], 10.8 upbm affinity estimate (log intensity, higher = more binding, comparable within an allelic series); with CRX [3], 10.4 upbm affinity estimate (log intensity, higher = more binding, comparable within an allelic series).

With CGGGTCAC, the binding signal was 7.89 upbm affinity estimate (log intensity, higher = more binding, comparable within an allelic series) with CRX [1]; 8.08 upbm affinity estimate (log intensity, higher = more binding, comparable within an allelic series) in the assay with CRX [2]; 8.09 upbm affinity estimate (log intensity, higher = more binding, comparable within an allelic series) in the assay with CRX [3].

With ACTAATCT, the binding signal in the assay with CRX [1] is 13.1 upbm affinity estimate (log intensity, higher = more binding, comparable within an allelic series); in the assay with CRX [2], 13.1 upbm affinity estimate (log intensity, higher = more binding, comparable within an allelic series); in the assay with CRX [3], 12.7 upbm affinity estimate (log intensity, higher = more binding, comparable within an allelic series).

Regarding CAGGCTAG, the binding signal was 8.3 upbm affinity estimate (log intensity, higher = more binding, comparable within an allelic series) in the assay with CRX [1]; 8.21 upbm affinity estimate (log intensity, higher = more binding, comparable within an allelic series) with CRX [2]; 8.16 upbm affinity estimate (log intensity, higher = more binding, comparable within an allelic series) in the assay with CRX [3].

Consider GAAGTTCC, for which the binding signal with CRX [1] is 8.51 upbm affinity estimate (log intensity, higher = more binding, comparable within an allelic series); with CRX [2] it was 8.44 upbm affinity estimate (log intensity, higher = more binding, comparable within an allelic series); in the assay with CRX [3], 8.28 upbm affinity estimate (log intensity, higher = more binding, comparable within an allelic series).

As for CCGATCAG, the binding signal in the assay with CRX [1] is 9.74 upbm affinity estimate (log intensity, higher = more binding, comparable within an allelic series); with CRX [2], 9.63 upbm affinity estimate (log intensity, higher = more binding, comparable within an allelic series); with CRX [3] it was 9.48 upbm affinity estimate (log intensity, higher = more binding, comparable within an allelic series).

Take ACCAGTCG: the binding signal was 8.53 upbm affinity estimate (log intensity, higher = more binding, comparable within an allelic series) in the assay with CRX [1]; 8.43 upbm affinity estimate (log intensity, higher = more binding, comparable within an allelic series) in the assay with CRX [2]; 10.4 upbm affinity estimate (log intensity, higher = more binding, comparable within an allelic series) with NKX3-2 [4]; 8.32 upbm affinity estimate (log intensity, higher = more binding, comparable within an allelic series) with CRX [3]; 10.4 upbm affinity estimate (log intensity, higher = more binding, comparable within an allelic series) in the assay with NKX3-2 [5].

For the sequence AATTCCAT, the binding signal is 10.2 upbm affinity estimate (log intensity, higher = more binding, comparable within an allelic series) with CRX [1]; 10.1 upbm affinity estimate (log intensity, higher = more binding, comparable within an allelic series) with CRX [2]; 9.91 upbm affinity estimate (log intensity, higher = more binding, comparable within an allelic series) with CRX [3].

Take GAACGTTC: the binding signal with CRX [1] was 8.02 upbm affinity estimate (log intensity, higher = more binding, comparable within an allelic series); in the assay with CRX [2], 7.99 upbm affinity estimate (log intensity, higher = more binding, comparable within an allelic series); in the assay with CRX [3] it was 8.07 upbm affinity estimate (log intensity, higher = more binding, comparable within an allelic series).

As for GCAACCGC, the binding signal with CRX [1] is 8.47 upbm affinity estimate (log intensity, higher = more binding, comparable within an allelic series); in the assay with CRX [2] it was 8.38 upbm affinity estimate (log intensity, higher = more binding, comparable within an allelic series); with CRX [3], 8.34 upbm affinity estimate (log intensity, higher = more binding, comparable within an allelic series).

Regarding AAGGGTGG, the binding signal with CRX [1] is 8.2 upbm affinity estimate (log intensity, higher = more binding, comparable within an allelic series); with CRX [2], 8.31 upbm affinity estimate (log intensity, higher = more binding, comparable within an allelic series); with CRX [3], 8.33 upbm affinity estimate (log intensity, higher = more binding, comparable within an allelic series).

For GGTCGAAC, the binding signal was 8.09 upbm affinity estimate (log intensity, higher = more binding, comparable within an allelic series) with CRX [1]; 8.11 upbm affinity estimate (log intensity, higher = more binding, comparable within an allelic series) with CRX [2]; 8.1 upbm affinity estimate (log intensity, higher = more binding, comparable within an allelic series) in the assay with CRX [3].

In the case of AAGATTAT, the binding signal with CRX [1] is 12.9 upbm affinity estimate (log intensity, higher = more binding, comparable within an allelic series); in the assay with CRX [2] it was 12.8 upbm affinity estimate (log intensity, higher = more binding, comparable within an allelic series); with CRX [3], 12.8 upbm affinity estimate (log intensity, higher = more binding, comparable within an allelic series).

With GTTTAAAA, the binding signal with CRX [1] was 9.91 upbm affinity estimate (log intensity, higher = more binding, comparable within an allelic series); in the assay with CRX [2] it was 9.79 upbm affinity estimate (log intensity, higher = more binding, comparable within an allelic series); in the assay with CRX [3] it was 9.59 upbm affinity estimate (log intensity, higher = more binding, comparable within an allelic series).
